PubChem BioAssay AID1259421 (Broad Institute, 2018)
Values joined by “and” are separate entries in the source; they are usually repeats but may differ in a detail not shown here. Equal entries are not always repeated. Hit rate of the full screen: of about 6,400 compounds, about 610 (9.5%) were called active. Rule as the data show it: active = activity change below about -70%; inconclusive = no clear call, values can overlap the other calls; inactive = above that. Many of the other results were omitted from the sample, so actives are more common in it than they were. More than one record can exist for a structure, and the calls need not agree. Where a SMILES comes first, the peptide text is derived from it.

Assay: T. gondii ME49Luc in HeLa cells, luciferase assay, 72 h, no IFN-y (AID 1259421)
Conditions: stronger effect = lower value, concentration not given here

| SMILES | activity change, negative = inhibition |
| --- | --- |
| O=c1c(OC2OC(CO)C(O)C(O)C2O)c(-c2ccc(O)c(O)c2)oc2cc(O)cc(O)c12 (centres undefined) | -1.42% (inactive) |
| CN1C2CC(OC(=O)C(CO)c3ccccc3)CC1C1OC12 (centres undefined) | 11.1% (inactive) |
| Cc1nc2c([nH]1)CCN(C(=O)c1ccc(NC(=O)c3ccccc3-c3ccccc3)cc1)c1ccccc1-2 | 24.9% (inactive) |
| O=S(=O)(O)c1cc(I)c(O)c2ncccc12 | 9.1% (inactive) and 15.9% (inactive) |
| C[C@H](N)C(=O)N[C@@H](CCC(N)=O)C(=O)O (H-Ala-Gln-OH) | 3.92% (inactive) |
| Cc1nnc(-c2ccc3occ(-c4ccc(S(C)=O)cc4)c3c2)o1 (centres undefined) | 1.22% (inactive) |
| Cc1cccc(C)c1NC(=O)CC12CCCN1CCC2 | 13.3% (inactive) |
| Cc1ccc(C(=O)Nc2ccc(Oc3cc4cnn(C)c4cc3-c3cn[nH]c3)c(F)c2)c(=O)n1-c1ccc(F)cc1 | -82.1% (active) |
| COc1cc([C@@H]2Oc3c(O)cc([C@H]4Oc5cc(O)cc(O)c5C(=O)[C@@H]4O)cc3[C@H]2CO)ccc1O | -10.5% (inactive) |
| C[C@]12C=CC(=O)C=C1CCC1C2[C@@H](O)C[C@@]2(C)C1CC[C@]2(O)C(=O)CO (some centres undefined) | 1.25% (inactive) and -8.87% (inactive) |
| O=C1CC2(CCCC2)CC(=O)N1CCCCNCC1COc2ccccc2O1 (centres undefined) | 21% (inactive) and 7.16% (inactive) |
| COc1ccccc1N1CCN(CC(C(=O)NC(C)(C)C)c2ccccc2)CC1 (centres undefined) | 6.24% (inactive) |
| CCc1cc(-c2n[nH]c(C)c2-c2ccc3c(c2)OCCO3)c(O)cc1O | -16.3% (inactive) |
| COc1cc(/C=C(\C#N)C(N)=O)cc(CSc2nc3ccccc3s2)c1O | -5% (inactive) |
| OCc1cncc(F)c1 | 11.3% (inactive) |
| CCCS(=O)(=O)Nc1ccc(F)c(C(=O)c2c[nH]c3ncc(-c4ccc(Cl)cc4)cc23)c1F | -58.2% (inactive) and -67.7% (inactive) |
| CC1(C)C(=O)NC2=C1C(=O)C(=O)c1ccccc12 | -90% (active) |
| CC(C)C[C@H](NC(=O)[C@H](Cc1ccccc1)NC(=O)c1cnccn1)B(O)O | -73.2% (active) and -72% (active) |
| COc1ccc(S(=O)(=O)N2CCCN(S(=O)(=O)c3ccc(OC)c(OC)c3)CC2)cc1OC | 0.269% (inactive) |
| Clc1ccc(CO/N=C(\Cn2ccnc2)c2ccc(Cl)cc2Cl)c(Cl)c1 | -81.5% (active) and 40% (inactive) |
| Cc1cc(OCCN2CCOCC2)nn1-c1ccc2ccccc2c1 | 13.6% (inactive) |
| CCC(CC)CC1(C(=O)Nc2ccccc2SC(=O)C(C)C)CCCCC1 | -68.8% (inactive) |
| COc1ccc(S(=O)(=O)Nc2nnc(CC(C)C)s2)cc1 | 16.5% (inactive) |
| COC1CCN(C(=O)c2cc(Cc3n[nH]c(=O)c4ccccc34)ccc2F)CC1 | 11.9% (inactive) |
| CC(=O)N(C)C1(c2ccccc2)CCN(CCC[C@]2(c3ccc(Cl)c(Cl)c3)CCCN(C(=O)c3ccccc3)C2)CC1 | -7.4% (inactive) |

| SMILES | activity change, negative = inhibition |
| --- | --- |
| O=C(O)C[C@H](O)C[C@H](O)/C=C/c1c(C2CC2)nc2ccccc2c1-c1ccc(F)cc1 | -31.6% (inactive) and 2.61% (inactive) |
| Cc1cc(OCC(=O)O)cc(C)c1Cc1ccc(O)c(C(C)C)c1 | 1.47% (inactive) |
| CC(C)n1cnc2c(NCc3ccccc3O)nc(NCCCO)nc21 | 1.44% (inactive) |
| O=C(O)COc1ccc(OCCNC[C@@H](O)COc2ccccc2)cc1 | 0.151% (inactive) |
| COc1cc2c(cc1OC)Cc1cc(OC)c(OC)cc1Cc1cc(OC)c(OC)cc1C2 | 6.34% (inactive) |
| CCN(CC)c1ccc(/C=N/NC(=O)c2ccc(O)cc2)cc1 | 29.5% (inactive) and 44.8% (inactive) |
| COc1cc(Br)c(Nc2nc(-c3c(C)nc4ncccn34)cs2)c(Br)c1 | 13.9% (inactive) |
| COc1ccc(-c2cc(=O)c3c(O)cc(O[C@@H]4O[C@H](CO[C@H]5O[C@H](C)[C@@H](O)[C@H](O)[C@@H]5O)[C@@H](O)[C@H](O)[C@H]4O)cc3o2)cc1O | 14.7% (inactive) |
| CN1CCN(c2ccc3nc(-c4c(N)c5c(F)cccc5[nH]c4=O)[nH]c3c2)CC1 | -36.1% (inactive) and -79.7% (active) |
| O=C(O)CCCN1C(=O)c2cccc3cccc(c23)C1=O | -5.26% (inactive) |
| O=C(Nc1ccccc1-c1cn2c(CN3CCNCC3)csc2n1)c1cnc2ccccc2n1 | -11.3% (inactive) |
| C[C@]12CCC(=O)C=C1CCC1C2C(=O)C[C@@]2(C)C1CC[C@]2(O)C(=O)CO (some centres undefined) | -0.365% (inactive) and 6.68% (inactive) |
| CS(=O)(=O)CCNCc1ccc(-c2ccc3ncnc(Nc4ccc(OCc5cccc(F)c5)c(Cl)c4)c3c2)o1 | -64.5% (inactive) and -82.3% (active) |
| CC(C)n1nnc2cc(C(=O)O)ccc21 | 9.2% (inactive) and 12.9% (inactive) |
| Oc1c(Br)cc(Br)c2cccnc12 | -63.3% (inactive) |
| CC(=O)N[C@H]1[C@H]([C@H](O)[C@H](O)CO)O[C@](O)(C(=O)O)C[C@@H]1O | 19.2% (inactive) |
| OC[C@H]1O[C@H](O[C@H]2O[C@H](CO)[C@@H](O)[C@H](O)[C@H]2O)[C@H](O)[C@@H](O)[C@@H]1O | 7.53% (inactive) |
| Cc1cc(-c2ccc(N=Nc3ccc4c(S(=O)(=O)O)cc(S(=O)(=O)O)c(N)c4c3O)c(C)c2)ccc1N=Nc1ccc2c(S(=O)(=O)O)cc(S(=O)(=O)O)c(N)c2c1O | -45.6% (inactive) |
| O=C1C(=O)N(Cc2ccc(Cl)c(Cl)c2)c2ccccc21 | 25.2% (inactive) and 12.2% (inactive) |
| Nc1cc(C(F)(F)F)c(-c2cc(N3CCOCC3)nc(N3CCOCC3)n2)cn1 | -70.3% (active) |
| O=C(NC1CCN(CCc2c[nH]c3ccccc23)CC1)c1ccccc1 | 10.9% (inactive) |
| COC1CC2CCC(C)C(O)(O2)C(=O)C(=O)N2CCCCC2C(=O)OC(C(C)CC2CCC(O)C(OC)C2)CC(=O)C(C)/C=C(\C)C(O)C(OC)C(=O)C(C)CC(C)/C=C/C=C/C=C/1C (centres undefined) | 5.34% (inactive) and -8.87% (inactive) |
| O=c1[nH]nc2c3c(cccc13)NC(CN1Cc3ccccc3C1)=N2 | 12.4% (inactive) |
| CCCN(CCc1cccs1)[C@H]1CCc2c(O)cccc2C1 | 10.9% (inactive) |
| CS(=O)(=O)CCNCc1nc(-c2ccc3ncnc(Nc4ccc(OCc5cccc(F)c5)c(Cl)c4)c3c2)cs1 | -30.2% (inactive) and 30.3% (inactive) |

| SMILES | activity change, negative = inhibition |
| --- | --- |
| O=C(O)c1ccc(NC(=O)[C@H](Cc2ccc(O)cc2)NC(=O)c2ccccc2)cc1 | 10.1% (inactive) |
| CC(C)Nc1nc2cc(Cl)c(Cl)cc2n1[C@H]1O[C@@H](CO)[C@H](O)[C@@H]1O | -13.6% (inactive) |
| OCCOCCN1CCN(Cc2cccc(Oc3ccccc3)c2)CC1 | 8.65% (inactive) |
| O=C(Nc1ccccc1)C12CC1/C(=N\O)c1ccccc1O2 (centres undefined) | 7.7% (inactive) and 0.127% (inactive) |
| O=C(CO)C(O)C(O)C(O)CO (centres undefined) | 2.77% (inactive) |
| C[N+](C)(C)CCOP(=O)(O)OC[C@H](O)CO | 7.52% (inactive) |
| NC(Cn1ccc(=O)n(Cc2ccccc2C(=O)O)c1=O)C(=O)O (centres undefined) | 7.15% (inactive) |
| C/C(=C\c1csc(C)n1)[C@@H]1C[C@@H]2O[C@]2(C)CCC[C@H](C)[C@H](O)[C@@H](C)C(=O)C(C)(C)[C@@H](O)CC(=O)N1 | -94.8% (active) |
| CC(C)Cc1sc(N)nc1-c1ccc(P(=O)(O)O)o1 | 7.23% (inactive) |
| Cn1cc(C2=C(c3ccc(Cl)cc3Cl)C(=O)NC2=O)c2ccccc21 | -12.4% (inactive) and -8.86% (inactive) |
| CC(C)C1C2CCC(C2)C1N (centres undefined) | -31.8% (inactive) |
| C#C[C@]1(O)CCC2C3CCC4=CC(=O)CC[C@@H]4C3CC[C@@]21CC (some centres undefined) | -16.7% (inactive) |
| O=C(N[C@@H]1CC[C@@H](c2cccc(F)c2F)CN(CC(F)(F)F)C1=O)N1CCC(n2c(=O)[nH]c3ncccc32)CC1 | 5.74% (inactive) |
| O=C(O)COCCN1CCN([C@H](c2ccccc2)c2ccc(Cl)cc2)CC1 | -64.2% (inactive) |
| CN(C)Cc1ccc(S(=O)(=O)n2ccc(/C=C/C(=O)NO)c2)cc1 | -84.8% (active) |
| CC(=O)O[C@H]1C[C@@]2(C)[C@@H](C[C@@H](O)C3[C@]2(C)CC[C@H]2[C@H](C)[C@H](O)CC[C@]32C)/C1=C(/CCC=C(C)C)C(=O)O (some centres undefined) | -16.8% (inactive) and -21.5% (inactive) |
| C[C@]12CCC(=O)C=C1[C@@H]1C[C@@H]1[C@H]1[C@@H]3[C@@H]4C[C@@H]4[C@@]4(CCC(=O)O4)[C@@]3(C)CC[C@@H]12 | -75.7% (active) and -36.5% (inactive) |
| COc1ccc(-c2noc(CC(=O)O)c2-c2ccc(OC)cc2)cc1 | 7.28% (inactive) |
| O=C(NO)c1cnc(N2CCN(S(=O)(=O)c3ccc4ccccc4c3)CC2)nc1 | -82.9% (active) |
| NC(=O)/N=N/C(N)=O | 7.42% (inactive) |
| Clc1ccc(-c2nc3sccn3c2/C=N/OCc2ccc(Cl)c(Cl)c2)cc1 | 27.7% (inactive) and 3.2% (inactive) |
| CN(C)CC(=O)Nc1ccc2[nH]c(=O)c3ccccc3c2c1 | -4.97% (inactive) |
| COc1c(-c2coc3cc4c(cc3c2=O)CC(O)C(C)(C)O4)ccc2c1C=CC(C)(C)O2 (centres undefined) | -80% (active) |
| C[C@@H]1CCCN1CCc1cc2cc(-c3ccc(C#N)cc3)ccc2o1 | 3.6% (inactive) |
